Source: PubChem
TWEAK Fn14 block – TWEAK-Fn14 signaling inhibition; TWEAK-stimulated Fn14 reporter cells, luciferase luminescence, 8 h; inhibition, % at 10 µM; 360,000 tested, 2% active; AID 1159606; in the data active = inhibition above about 50%
TROY signal inh – inhibitors of TROY-dependent NF-kB signaling; inhibition, % at 10 µM; 360,000 tested, 0.98% active; AID 1347056; Q293 LMP1-TROYcd NF-kB luciferase reporter, 4 h;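 active = compounds whose plate-normalised and pattern-corrected inhibition of the luciferase reporter signal at the single screening dose is 50% or more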
CF NFkB inh – cystic fibrosis NF-kB activation inhibition; KKLEB NF-kB-GFP reporter, PAF-induced, GFP fluorescence overnight; inhibition, % at 5 µM; 360,000 tested, 0.86% active; AID 588850;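 active = at least 50% inhibition at 5 µM, scaled per plate between neutral and stimulator controls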;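 note: PAF is a Pseudomonas aeruginosa culture filtrate used as stimulus; plate controls were PAF-stimulated DMSO wells for no effect and unstimulated DMSO wells for full effect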
KKLEB cytotox – CF airway cell cytotoxicity counter-screen | KKLEB CF airway cells viability, ATPlite luminescence, overnight; hits give low values; cells stimulated with P. aeruginosa culture filtrate | activity change (cytotoxicity), % at 5 µM | 360,000 tested, 0.36% active;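 active = corrected activity change at or below -50% at 5 µM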
Peg3 promoter – inhibitors of Peg3 promoter; inhibition, % at 20 µM; AID 588405; 360,000 tested, 1.7% active; HeLa PEG-Prom luciferase reporter, luminescence, overnight;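 active = inhibition of at least 50% at 20 µM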
HIF-2a block – inhibitors of HIF-2a; 786-0 RCC cells HIF-2a reporter, luciferase luminescence, overnight; inhibition, % at 18.8 µM; 360,000 tested, 0.72% active;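 active = inhibition of the luminescence signal of 40% or more relative to plate controls, in a single-dose primary screen at 18.75 µM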
Numbers without * were called inactive; . = no result given; ! = a repeat was not active. Sampled rows, rich in hits. Any-hit rate of the full collection: about 4%.

SMILES	TWEAK Fn14 block	TROY signal inh	CF NFkB inh	KKLEB cytotox	Peg3 promoter	HIF-2a block
CC(C)(C)OC(=O)NCCc1nnc(S(=O)(=O)Cc2ccc(Cl)cc2Cl)o1	19	18	60*	-12	47	3
CCOC(=O)Nc1cc(C)c(Cl)cc1OC	-6	15	6	-1	-2	2
NS(=O)(=O)c1ccc(NC2=CC(=O)C(=O)c3ccccc32)cc1	4	14	94*	-24	-2	-102
Nc1ncnc2c1C(c1ccccc1)c1c(ccc3ccccc13)O2 (configuration not stated)	-76	57*	-38	-4	36	-3
CN1/C(=C\C(=S)NC(=O)c2ccc([N+](=O)[O-])cc2)C(C)(C)c2ccccc21	58*	-27	-19	9	-17	25
Cn1ccn(CCCCCCn2ccn(C)c2=S)c1=S	0	7	-24	-9	-2	-20
Cn1cc(S(=O)(=O)Nc2ccc(OC(F)(F)F)cc2)c(=O)n(C)c1=O	6	5	-12	2	4	15
NC(=O)Cn1c(=O)n(CCC(=O)NCCSCc2ccccc2)c(=O)c2ccccc21	17	71*	0	-9	9	11
C=CCNC(=S)N1CCN(CCN=CC2=C(O)CC(c3ccco3)CC2=O)CC1 (configuration not stated)	-3	-8	-3	4	14	-5
Cc1cc(C)c(Cc2c(C)nc3c(C(=O)NCc4ccco4)cnn3c2C)c(C)c1	73*	88*	14	-2	14	-6
CCC(O)(c1ccc(OC)cc1)C(CN1CCOCC1)c1ccccc1 (configuration not stated)	3	-22	-4	-1	14	13
Oc1ccc(C=Nc2cccc3ccccc23)c(O)c1	53*	53*	3	18	-18	-11
CCc1cc2c(=O)nc3n(c2s1)Cc1ccccc1/C3=C(/O)c1ccc(F)cc1	100*	-1	-5	-8	33	-24
O=C(O)CCCc1c(-[n+]2ccccc2)[nH]c2ccccc12	-1	9	2	17	4	13
C(CCN1CCOCC1)CN1CCOCC1	-9	64*	13	-13	8	-2
CC1CCN(S(=O)(=O)N2CCC(C(=O)N3CCC(N(C)CC4CCCO4)CC3)CC2)CC1 (configuration not stated)	-8	-5	-7	5	-2	-4
O=C(C[C@@H]1C/C=C\C[C@@H](Cc2ccc(F)cc2)C(=O)OC[C@@H](Cc2c[nH]c3ccccc23)NC1=O)NCCO	-1	-13	-6	-4	-5	9
CCOc1ccc(CN2CCN(Cc3c(C)nn(CC)c3C)CC2CCO)cc1 (configuration not stated)	76*	0	6	-9	7	6
Cc1c(O)cccc1C(=O)N[C@@H](CSc1ccccc1)[C@H](O)CN1C[C@H]2CCCC[C@H]2C[C@H]1C(=O)NC(C)(C)C	33	11	16	-13	77*!	-18
CSc1ccc(CN2CCC(Oc3cccc(C(=O)N4CCCC4)c3)CC2)cc1	5	12	6	-9	17	20
COc1ccc2[nH]c3c(N4CCN(Cc5ccc6c(c5)OCO6)CC4)ncnc3c2c1	38	51*	2	-14	55*	26
CCOC(=O)C1=C(CC)Nc2ccccc2N=C1NC(=O)c1cc(C)on1	-3	-3	7	-16	7	13
COc1ccc(S(=O)(=O)N(Cc2ccccc2)Cc2nc3ccccc3c(=O)[nH]2)cc1	6	-2	5	-4	18	21
Cc1ccc2nc(-c3cccnc3)cc(C(=O)N3CCN(c4ccc([N+](=O)[O-])cc4)CC3)c2c1	21	-17	3	-21	100*	19
Fc1ccc(-c2nc3ccc(Cl)cn3c2Cc2ccccc2C(F)(F)F)cc1	2	-7	18	-6	-53	-129
SMILES	TWEAK Fn14 block	TROY signal inh	CF NFkB inh	KKLEB cytotox	Peg3 promoter	HIF-2a block
CN(c1ccccc1)S(=O)(=O)c1cccc(NC(=O)c2cc(=O)c3ccccc3o2)c1	51*	49	3	9	31	8
O=C(NC(=S)N1CCN(C2CCCCC2)CC1)c1ccccc1	5	-22	-21	6	4	11
O=C(c1cc(-c2cccnc2)nc2ccccc12)N1CCN(S(=O)(=O)c2ccc(Cl)s2)CC1	4	10	-12	0	30	7
CC(=O)N1c2ccccc2N=C(c2ccc(C(F)(F)F)cc2)C1C(=O)NC1CCCC1 (configuration not stated)	.	.	.	.	.	-17
O=C(Nc1ccc2c(c1)OCO2)c1ccccn1	18	-21	11	2	-234	-171
CCCCN(C)C(=O)CCC(=O)NNc1nc2ccccc2c2nc(C)nn12	76*	-6	9	-13	12	7
CCOC(=O)c1ccc(N2C(=O)c3n[nH]c(-c4ccco4)c3C2c2ccc([N+](=O)[O-])cc2)cc1 (configuration not stated)	47	-17	-10	-5	60*	20
COc1cccc(Nc2nc(C(N)C(C)C)cs2)n1 (configuration not stated)	-6	-12	11	-4	6	2
O=C(O)c1ccc2c(c1)NC(=O)C(N1CCCC1)S2 (configuration not stated)	9	0	-9	14	5	-2
CC(=O)Nc1ccc(/C=N/NC(=O)CNS(=O)(=O)c2ccccc2)cc1	-8	4	-16	0	15	19
O=C(c1ccc(Cl)c(S(=O)(=O)N2CCc3ccccc32)c1)N1CCN(c2ccccc2O)CC1	37	27	-4	-14	69*	11
N=c1c2c(ncn1Cc1ccco1)Oc1c(ccc3ccccc13)C2c1ccccc1 (configuration not stated)	56*	12	34	-31	80*	-51
COCCn1c(SCC(=O)Nc2ccccc2OC)nc2c([nH]c3ccccc32)c1=O	43	7	-7	1	24	31
CC(C)(C)OC(=O)N1CCC(NC(=O)c2nc[nH]c2C(=O)NC2CCN(C(=O)OC(C)(C)C)CC2)CC1	-17	-8	-5	10	15	13
CCOC(=O)C1=C(N)N(c2cc(S(=O)(=O)N3CCOCC3)ccc2Cl)C(=O)C1	-20	6	22	-7	3	4
CC(C)c1ccc(-n2nc3ccc(N)cc3n2)cc1	51*	5	-25	-37	-216	-117
COc1ccc(N2CCN(C(=O)c3cc(N4C(=O)C5C6CCC(C6)C5C4=O)ccc3Cl)CC2)cc1 (configuration not stated)	0	9	6	-4	16	16
CC1CC2(C)C(=CC1=O)CCC1C2C(O)CC2(C)C1CCC2(O)C(=O)CO (configuration not stated)	-5	14	67*	10	-7	11
CCOc1ccc(N(C)S(=O)(=O)c2ccc(C)c(C(=O)OCC(=O)c3c[nH]c4ccccc34)c2)cc1	79*	23	14	18	28	5
Cc1onc(-c2ccccc2)c1-c1csc(N/N=C/c2ccccc2Cl)n1	-24	-17	-1	-8	16	8
